Test results taken from ChEMBL document CHEMBL3988442, “University of Dundee, Small-Polar-MMV Screening Library” (2021).
For some of these results: Entries with a potency or affinity are not part of this list.

Columns and labels:
Parameters in all cases: scale not given: direction of the effect not stated beside the values
[1] = biological target: Protein translocase subunit SecA (Escherichia coli (strain K12)) (UniProt P10408); test: Assay to Identify E. coli SecA ATPase Inhibitors; type: functional; conditions: 30 µM
Protein translocase subunit SecA (Escherichia coli (strain K12)), sequence (P10408 whole entry): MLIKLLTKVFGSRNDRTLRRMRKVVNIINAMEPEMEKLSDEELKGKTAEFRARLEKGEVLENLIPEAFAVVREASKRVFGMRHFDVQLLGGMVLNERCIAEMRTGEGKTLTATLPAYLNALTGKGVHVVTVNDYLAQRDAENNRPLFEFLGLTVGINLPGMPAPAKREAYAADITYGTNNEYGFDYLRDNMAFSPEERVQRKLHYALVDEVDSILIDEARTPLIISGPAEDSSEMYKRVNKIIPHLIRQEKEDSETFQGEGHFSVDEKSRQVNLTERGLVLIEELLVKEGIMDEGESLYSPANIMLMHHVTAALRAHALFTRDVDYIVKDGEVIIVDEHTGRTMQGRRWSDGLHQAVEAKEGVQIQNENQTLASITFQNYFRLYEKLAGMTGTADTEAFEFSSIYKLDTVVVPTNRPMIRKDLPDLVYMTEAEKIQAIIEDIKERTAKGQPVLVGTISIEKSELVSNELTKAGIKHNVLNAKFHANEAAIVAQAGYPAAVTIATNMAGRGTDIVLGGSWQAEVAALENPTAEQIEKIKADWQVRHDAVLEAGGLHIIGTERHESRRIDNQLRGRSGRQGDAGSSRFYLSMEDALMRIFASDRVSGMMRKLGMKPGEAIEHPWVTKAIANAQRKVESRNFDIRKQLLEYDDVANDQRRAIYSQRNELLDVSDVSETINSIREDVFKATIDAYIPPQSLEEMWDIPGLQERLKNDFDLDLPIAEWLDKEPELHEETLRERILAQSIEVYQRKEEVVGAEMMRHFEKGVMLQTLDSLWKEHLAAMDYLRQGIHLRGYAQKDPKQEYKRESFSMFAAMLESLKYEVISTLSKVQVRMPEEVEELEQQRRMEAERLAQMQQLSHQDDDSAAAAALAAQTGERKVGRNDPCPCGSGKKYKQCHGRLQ

[2] = biological target: T1, Ubiquitin-activating enzyme e1, putative (Leishmania donovani (strain BPK282A1)) (UniProt E9BSI1); test: Leishmania donovani Ubiquitin Activating Enzyme (LdE1); type: functional; conditions: 30 µM
T1 sequence (whole entry): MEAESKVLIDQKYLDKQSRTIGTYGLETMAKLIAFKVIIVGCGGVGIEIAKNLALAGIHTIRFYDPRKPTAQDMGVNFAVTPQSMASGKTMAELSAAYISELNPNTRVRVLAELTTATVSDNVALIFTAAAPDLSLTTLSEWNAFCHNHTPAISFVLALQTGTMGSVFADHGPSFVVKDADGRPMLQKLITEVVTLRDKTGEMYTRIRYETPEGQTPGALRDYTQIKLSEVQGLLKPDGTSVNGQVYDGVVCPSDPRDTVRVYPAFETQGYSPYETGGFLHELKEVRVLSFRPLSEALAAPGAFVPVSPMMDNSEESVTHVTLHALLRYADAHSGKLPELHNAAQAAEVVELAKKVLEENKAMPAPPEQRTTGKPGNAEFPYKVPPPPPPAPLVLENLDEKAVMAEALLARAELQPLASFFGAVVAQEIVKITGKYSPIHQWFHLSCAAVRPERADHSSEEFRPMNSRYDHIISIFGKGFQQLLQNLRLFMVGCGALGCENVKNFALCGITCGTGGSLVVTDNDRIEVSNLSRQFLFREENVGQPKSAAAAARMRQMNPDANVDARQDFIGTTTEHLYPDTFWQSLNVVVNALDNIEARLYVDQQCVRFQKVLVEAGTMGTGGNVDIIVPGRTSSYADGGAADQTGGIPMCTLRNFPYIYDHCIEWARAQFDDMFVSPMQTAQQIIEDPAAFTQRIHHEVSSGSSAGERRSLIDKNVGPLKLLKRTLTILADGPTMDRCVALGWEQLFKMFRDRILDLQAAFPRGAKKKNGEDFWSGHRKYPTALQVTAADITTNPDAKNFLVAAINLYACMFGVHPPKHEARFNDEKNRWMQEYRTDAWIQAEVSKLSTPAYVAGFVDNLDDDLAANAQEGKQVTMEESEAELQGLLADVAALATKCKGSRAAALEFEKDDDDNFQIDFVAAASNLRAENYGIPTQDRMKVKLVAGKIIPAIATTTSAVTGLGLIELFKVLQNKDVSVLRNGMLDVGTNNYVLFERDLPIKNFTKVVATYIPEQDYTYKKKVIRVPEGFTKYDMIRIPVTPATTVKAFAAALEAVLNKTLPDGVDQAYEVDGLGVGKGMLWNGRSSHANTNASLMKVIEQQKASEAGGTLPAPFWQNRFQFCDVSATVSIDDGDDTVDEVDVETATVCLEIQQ

[3] = biological target: AMP-activated protein kinase, AMPK (Homo sapiens) (UniProt P54646+O43741+P54619+Q9UGJ0+Q9Y478+Q13131+Q9UGI9); test: AMP-dependent Kinase enzyme assay. An in vitro enzyme assay that detects ADP turnover that is directly proportional to AMPK activity. This uses naive AMPK that is activated during the assay with MK-8722; type: functional; conditions: 30 µM
[4] = biological target: Sialic acid-binding Ig-like lectin 9 (Homo sapiens) (UniProt Q9Y336); test: Hs-Siglec9 ALPHAscreen SOP 20170721; conditions: 10 µM
Sialic acid-binding Ig-like lectin 9 (Homo sapiens), sequence (Q9Y336 whole entry): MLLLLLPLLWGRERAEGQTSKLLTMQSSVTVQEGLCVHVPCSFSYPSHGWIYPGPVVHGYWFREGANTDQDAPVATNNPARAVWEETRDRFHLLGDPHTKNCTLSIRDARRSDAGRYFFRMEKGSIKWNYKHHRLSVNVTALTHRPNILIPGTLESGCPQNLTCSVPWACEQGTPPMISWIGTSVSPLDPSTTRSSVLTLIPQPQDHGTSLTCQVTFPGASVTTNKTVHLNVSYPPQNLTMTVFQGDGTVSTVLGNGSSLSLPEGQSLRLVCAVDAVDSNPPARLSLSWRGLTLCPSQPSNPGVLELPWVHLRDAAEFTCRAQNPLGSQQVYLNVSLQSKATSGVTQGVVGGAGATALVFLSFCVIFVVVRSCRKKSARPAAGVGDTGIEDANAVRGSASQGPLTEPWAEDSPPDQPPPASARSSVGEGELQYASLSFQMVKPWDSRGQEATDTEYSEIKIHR

Trypanosoma cruzi = test: Trypanosoma cruzi phosphomannomutase and mannose-1-phosphate guanylyltransferase assay; type: functional; conditions: 10 µM
[5] = biological target: T2, Arginase-2, mitochondrial (Homo sapiens) (UniProt P78540); test: in vitro enzyme assay to detect the production of urea directly proportional to the activity of Arginase II; type: functional; conditions: 33.3 µM; also: in the data most compounds retested in dose-response had high values
T2 sequence (whole entry): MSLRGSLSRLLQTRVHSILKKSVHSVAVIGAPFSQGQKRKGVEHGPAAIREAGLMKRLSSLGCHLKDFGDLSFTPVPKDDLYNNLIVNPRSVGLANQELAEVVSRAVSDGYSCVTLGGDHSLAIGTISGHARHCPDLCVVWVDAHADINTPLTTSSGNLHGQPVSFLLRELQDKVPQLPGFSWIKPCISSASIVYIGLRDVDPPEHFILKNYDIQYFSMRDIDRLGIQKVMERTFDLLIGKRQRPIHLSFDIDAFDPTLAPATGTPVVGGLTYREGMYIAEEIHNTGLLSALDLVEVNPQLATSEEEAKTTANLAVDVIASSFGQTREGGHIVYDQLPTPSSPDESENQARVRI

[6] = biological target: T3, Proteasome subunit beta (Trypanosoma cruzi) (UniProt O96673); test: Trypanosoma cruzi proteasome chymotrypsin-like activity (TcProtChymo) assay.; also: in the data most compounds retested in dose-response had high values; type: functional; conditions: 9.37 µM
T3 sequence (whole entry): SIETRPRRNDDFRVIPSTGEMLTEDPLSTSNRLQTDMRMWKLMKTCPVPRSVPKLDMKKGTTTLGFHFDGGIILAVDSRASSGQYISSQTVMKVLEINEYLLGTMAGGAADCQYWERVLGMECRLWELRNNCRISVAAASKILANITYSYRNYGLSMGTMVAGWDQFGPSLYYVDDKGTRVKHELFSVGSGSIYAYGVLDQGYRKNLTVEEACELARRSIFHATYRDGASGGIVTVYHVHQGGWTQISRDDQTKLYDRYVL

Homo sapiens = organism: Homo sapiens; test: To identify inhibition of the IFN signalling (Jak-Stat) pathway via expression of an eGFP reporter gene under the control of an IFN-stimulated response element (ISRE) containing MxA promoter.; type: functional; conditions: 30 µM
[7] = biological target: T4, Tyrosyl-tRNA synthetase, putative (Trypanosoma cruzi (strain CL Brener)) (UniProt Q4DSP6); test: Trypanosoma cruzi tyrosyl tRNA synthetase (TcYRS) _High Tyrosine SOP; type: functional; conditions: 30 µM; also: in the data most compounds retested in dose-response had high values
T4 sequence (whole entry): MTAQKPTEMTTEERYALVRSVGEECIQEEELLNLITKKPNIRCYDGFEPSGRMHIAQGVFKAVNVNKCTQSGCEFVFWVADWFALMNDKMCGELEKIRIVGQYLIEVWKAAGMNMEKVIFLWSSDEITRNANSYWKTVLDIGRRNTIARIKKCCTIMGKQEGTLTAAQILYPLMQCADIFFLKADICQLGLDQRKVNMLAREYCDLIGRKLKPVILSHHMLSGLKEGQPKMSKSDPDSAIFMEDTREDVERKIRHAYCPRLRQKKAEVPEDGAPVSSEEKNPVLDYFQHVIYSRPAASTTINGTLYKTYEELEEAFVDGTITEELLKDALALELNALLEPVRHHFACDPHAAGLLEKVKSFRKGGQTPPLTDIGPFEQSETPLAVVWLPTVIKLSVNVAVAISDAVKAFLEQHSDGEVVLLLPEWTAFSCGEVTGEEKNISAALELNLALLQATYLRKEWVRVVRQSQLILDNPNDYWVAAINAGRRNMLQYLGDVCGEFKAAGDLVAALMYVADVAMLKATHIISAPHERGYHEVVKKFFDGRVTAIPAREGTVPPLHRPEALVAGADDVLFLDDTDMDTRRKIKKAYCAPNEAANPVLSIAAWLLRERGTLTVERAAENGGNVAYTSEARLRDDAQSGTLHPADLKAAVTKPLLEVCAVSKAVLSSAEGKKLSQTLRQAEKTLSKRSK

[8] = biological target: T4, Tyrosyl-tRNA synthetase, putative (Trypanosoma cruzi (strain CL Brener)); test: Trypanosoma cruzi tyrosyl tRNA synthetase (TcYRS) SOP; type: functional; conditions: 30 µM
[9] = biological target: Chromo domain-containing protein 1 (Saccharomyces cerevisiae (strain ATCC 204508 / S288c) (Baker's yeast)) (UniProt P32657); test: ScCHD-1 Enzyme Inhibition Assay; type: functional; conditions: 30 µM; also: in the data most compounds retested in dose-response had high values
Chromo domain-containing protein 1 (Saccharomyces cerevisiae (strain ATCC 204508 / S288c) (Baker's yeast)), sequence (P32657 whole entry, the tested form may be a part): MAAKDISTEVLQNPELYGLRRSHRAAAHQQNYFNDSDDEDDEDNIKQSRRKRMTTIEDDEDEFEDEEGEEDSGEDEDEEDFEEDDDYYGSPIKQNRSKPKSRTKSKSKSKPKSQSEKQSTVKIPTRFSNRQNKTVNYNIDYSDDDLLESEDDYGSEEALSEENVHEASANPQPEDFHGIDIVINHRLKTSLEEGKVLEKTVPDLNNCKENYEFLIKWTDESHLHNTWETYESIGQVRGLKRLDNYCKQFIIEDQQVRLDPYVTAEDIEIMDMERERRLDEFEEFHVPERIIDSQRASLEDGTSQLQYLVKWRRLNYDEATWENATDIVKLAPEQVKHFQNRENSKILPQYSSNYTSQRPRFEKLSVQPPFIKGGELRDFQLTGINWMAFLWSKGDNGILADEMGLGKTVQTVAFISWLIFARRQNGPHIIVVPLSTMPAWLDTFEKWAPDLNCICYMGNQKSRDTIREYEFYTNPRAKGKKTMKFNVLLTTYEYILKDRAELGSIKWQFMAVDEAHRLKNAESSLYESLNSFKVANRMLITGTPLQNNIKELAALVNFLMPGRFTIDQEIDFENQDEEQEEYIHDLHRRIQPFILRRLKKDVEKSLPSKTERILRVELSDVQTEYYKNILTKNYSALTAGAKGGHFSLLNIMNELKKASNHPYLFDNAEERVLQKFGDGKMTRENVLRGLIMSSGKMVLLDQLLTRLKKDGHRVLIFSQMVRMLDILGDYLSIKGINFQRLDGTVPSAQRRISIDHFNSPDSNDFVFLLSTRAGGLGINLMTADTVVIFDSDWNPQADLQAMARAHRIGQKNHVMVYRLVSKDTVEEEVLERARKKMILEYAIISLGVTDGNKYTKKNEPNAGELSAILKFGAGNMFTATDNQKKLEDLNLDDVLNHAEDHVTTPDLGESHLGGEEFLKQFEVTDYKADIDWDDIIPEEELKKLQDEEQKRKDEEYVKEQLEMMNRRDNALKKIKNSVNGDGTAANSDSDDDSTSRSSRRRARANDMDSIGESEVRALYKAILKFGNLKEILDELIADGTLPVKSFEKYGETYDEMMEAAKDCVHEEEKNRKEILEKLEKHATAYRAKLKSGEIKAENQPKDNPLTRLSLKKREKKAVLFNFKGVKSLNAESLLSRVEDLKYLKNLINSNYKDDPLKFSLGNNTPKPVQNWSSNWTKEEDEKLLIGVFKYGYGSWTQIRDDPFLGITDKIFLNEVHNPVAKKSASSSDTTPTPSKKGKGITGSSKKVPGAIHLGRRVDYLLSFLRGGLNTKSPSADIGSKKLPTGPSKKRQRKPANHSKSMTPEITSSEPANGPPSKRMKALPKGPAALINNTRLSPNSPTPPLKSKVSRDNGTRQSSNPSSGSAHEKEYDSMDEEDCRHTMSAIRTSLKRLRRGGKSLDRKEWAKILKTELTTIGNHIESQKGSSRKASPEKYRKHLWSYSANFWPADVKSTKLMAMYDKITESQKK

| Structure (SMILES) | Percent Effect [1] [%] | Percent Effect [2] [%] | Percent Effect [3] [%] | Percent Effect [4] [%] | Percent Effect (Trypanosoma cruzi) [%] | Percent Effect [5] [%] | Percent Effect [6] [%] | Percent Effect (Homo sapiens) [%] | Percent Effect [7] [%] | Percent Effect [8] [%] | Percent Effect [9] [%] |
| --- | --- | --- | --- | --- | --- | --- | --- | --- | --- | --- | --- |
| Cc1cc(N2CCN(CCO)CC2)nc(-c2ccncc2)n1 | -0.472 | 5.26 | 0.962 | -2.69 | -0.876 | -8.28 | 21.6 | -0.921 | 7.45 | 7.79 | -4.96 |
| COc1c(CNC2CCCc3ccccc32)c(C)nn1C (stereo unspecified) | -7.16 | 21.6 | -16.2 | 24 | 4.79 | 2.23 | 12.4 | 7.25 | 2.15 | 13.6 | -5.73 |
| Cn1cnc2c1C(COCC1CCOCC1)CN(C1CCOCC1)C2 (stereo unspecified) | -3.42 | 13.3 | 10.9 | 4.02 | -2.76 | 3.96 | 6.96 | -11.2 | 5.32 | 11.5 | -4.46 |
| Cc1nn(C)c(C)c1C1CCCN1CC(=O)NC(C1CC1)C1CC1 (stereo unspecified) | -3.47 | 10.8 | -8.63 | 11.2 | 4.25 | -4.01 | -3.06 | 4.1 | 5.42 | 11.1 | -9.75 |
| Cc1n[nH]c(C2CN(C(=O)c3cnc[nH]3)CCO2)n1 (stereo unspecified) | -2.98 | 7.79 | 4.4 | 7.68 | 3.62 | -1.05 | 12.8 | -9.06 | 5.71 | 21.2 | -19.1 |
| Cc1ccc(NC(=O)N(C)Cc2cnn(C)c2)cc1OCC(F)F | -9.52 | 2.7 | -18.9 | 28 | 12.4 | -11.2 | 6.67 | 11.9 | 3.45 | 23.5 | -16.1 |
| OC1CCN(Cc2cc3c(cc2Br)OCCO3)CC1 | -3.08 | 4.17 | 1.37 | -5.64 | -7.68 | 4.42 | 0.526 | -3.8 | 1.05 | 2.56 | -1.21 |
| Cc1cnn(CC(C)NCc2csc(-c3ccsc3)n2)c1 (stereo unspecified) | -3.78 | -3.8 | -1.07 | 0.382 | 0.923 | -1.94 | 28.1 | 12.5 | 6.25 | 12.7 | -20.9 |
| N#Cc1ccc(CN2CCN(C(=O)c3cc(C4CC4)[nH]n3)CC2)cc1 | -4.3 | 21.6 | -5.26 | 14.7 | 4.74 | -3.51 | 5.21 | 23.8 | 7.92 | 18.3 | -4.6 |
| CC(=O)NCC1CCN(C(=O)c2csc(-c3ccc(C)cc3C)n2)CC1 | -3.29 | 13.5 | 1.21 | 1.58 | 1.58 | 0.554 | 4.49 | 35.7 | 7.92 | 23.2 | 0.867 |
| Cc1cccc(C(=O)NC2CCN(c3cnn(C)c3)C2=O)n1 (stereo unspecified) | -4.94 | 16.2 | -3.39 | 24.3 | 7.33 | 23.6 | 9.36 | -7.64 | 3.23 | 13.6 | -10.2 |
